Measured values reported in the supplement of paper PMC8728848.
The entries come from a sample that favours the strongest signals as a whole.

Assays:
Test in all cases: glycan array binding signal (z-score within array); higher = stronger binding
Conditions in all cases: glycan notation: IUPAC condensed, linker removed
[1] = molecular target: Fuc(a1-2)Gal(b1-3)GlcNAc(b1-2)Man(a1-3)[Fuc(a1-2)Gal(b1-3)GlcNAc(b1-2)Man(a1-6)]Man(b1-4)GlcNAc(b1-4)GlcNAc
In short: (§1)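 Columns mapping to the same glycan were averaged after glycan names were converted to IUPAC-condensed notation. The data come from 3228 arrays in the Consortium for Functional Glycomics database, limited to those with an available protein sequence. Binding is reported as a within-array Z-score averaged across arrays of one protein sequence and across linkers.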

[2] = molecular target: Fuc(a1-2)Gal(b1-4)[Fuc(a1-3)]GlcNAc(b1-3)[Neu5Ac(a2-6)Gal(b1-4)GlcNAc(b1-6)]Gal(b1-4)Glc
In short: as §1

[3] = molecular target: Fuc(a1-2)Gal6S(b1-4)Glc6S
In short: as §1

[4] = molecular target: Fuc(a1-2)[Gal(a1-3)]Gal(b1-3)GlcNAc(b1-2)Man(a1-3)[Fuc(a1-2)[Gal(a1-3)]Gal(b1-3)GlcNAc(b1-2)Man(a1-6)]Man(b1-4)GlcNAc(b1-4)GlcNAc
In short: as §1

[5] = molecular target: Fuc(a1-2)[GalNAc(a1-3)]Gal(b1-3)GlcNAc(b1-3)GalNAc
In short: as §1

[6] = molecular target: Fuc(a1-2)[GalNAc(a1-3)]Gal(b1-4)GlcNAc(b1-2)Man(a1-3)[Fuc(a1-2)[GalNAc(a1-3)]Gal(b1-4)GlcNAc(b1-2)Man(a1-6)]Man(b1-4)GlcNAc(b1-4)[Fuc(a1-6)]GlcNAc
In short: as §1

Fuc(a1-4)GlcNAc = molecular target: Fuc(a1-4)GlcNAc
In short: as §1

[7] = molecular target: Gal(a1-3)Gal(b1-3)GlcNAc(b1-2)Man(a1-3)[Gal(a1-3)Gal(b1-3)GlcNAc(b1-2)Man(a1-6)]Man(b1-4)GlcNAc(b1-4)GlcNAc
In short: as §1

[8] = molecular target: Gal(a1-3)[Gal(a1-4)]Gal(b1-4)GlcNAc
In short: as §1

[9] = molecular target: Gal(b1-3)GalNAc(a1-3)[Fuc(a1-2)]Gal(b1-4)Glc
In short: as §1

[10] = molecular target: Gal(b1-3)GalNAc(b1-4)[Neu5Ac(a2-3)]Gal(b1-4)Glc
In short: as §1

[11] = molecular target: Gal(b1-3)GlcNAc(b1-3)Gal(b1-4)[Fuc(a1-3)]GlcNAc(b1-6)[Gal(b1-3)GlcNAc(b1-3)]Gal(b1-4)Glc
In short: as §1

[12] = molecular target: Gal(b1-4)GalNAc(a1-3)[Fuc(a1-2)]Gal(b1-4)GlcNAc
In short: as §1

[13] = molecular target: Gal(b1-4)GlcNAc(b1-2)[Gal(b1-4)GlcNAc(b1-6)]Man(a1-6)[Gal(b1-4)GlcNAc(b1-2)Man(a1-3)]Man(b1-4)GlcNAc(b1-4)GlcNAc
In short: as §1

[14] = molecular target: Gal(b1-4)GlcNAc(b1-2)[Gal(b1-4)GlcNAc(b1-6)]Man(a1-6)[GlcNAc(b1-4)][Gal(b1-4)GlcNAc(b1-2)[Gal(b1-4)GlcNAc(b1-4)]Man(a1-3)]Man(b1-4)GlcNAc(b1-4)[Fuc(a1-6)]GlcNAc
In short: as §1

[15] = molecular target: Gal(b1-4)GlcNAc(b1-3)Gal(b1-3)GalNAc
In short: as §1

[16] = molecular target: Gal(b1-4)GlcNAc(b1-3)Gal(b1-4)GlcNAc(b1-3)Gal(b1-4)GlcNAc(b1-3)Gal(b1-4)GlcNAc(b1-2)[Gal(b1-4)GlcNAc(b1-3)Gal(b1-4)GlcNAc(b1-3)Gal(b1-4)GlcNAc(b1-3)Gal(b1-4)GlcNAc(b1-6)]Man(a1-6)[Gal(b1-4)GlcNAc(b1-3)Gal(b1-4)GlcNAc(b1-3)Gal(b1-4)GlcNAc(b1-3)Gal(b1-4)GlcNAc(b1-2)Man(a1-3)]Man(b1-4)GlcNAc(b1-4)[Fuc(a1-6)]GlcNAc
In short: as §1

[17] = molecular target: Gal(b1-4)GlcNAc(b1-3)Gal(b1-4)GlcNAc(b1-3)GalNAc
In short: as §1

Gal3S(b1-4)Glc = molecular target: Gal3S(b1-4)Glc
In short: as §1

[18] = molecular target: Gal3S(b1-4)[Fuc(a1-3)]Glc6S
In short: as §1

Gal3S6S(b1-4)GlcNAc6S = molecular target: Gal3S6S(b1-4)GlcNAc6S
In short: as §1

Gal4S6S(b1-4)GlcNAc = molecular target: Gal4S6S(b1-4)GlcNAc
In short: as §1

Gal6P(b1-4)GlcNAc = molecular target: Gal6P(b1-4)GlcNAc
In short: as §1

Gal6S(b1-3)GlcNAc = molecular target: Gal6S(b1-3)GlcNAc
In short: as §1

[19] = molecular target: GalNAc(b1-3)Gal(a1-4)Gal(b1-4)GlcNAc
In short: as §1

GalNAc(b1-4)GlcNAc = molecular target: GalNAc(b1-4)GlcNAc
In short: as §1

[20] = molecular target: GalNAc(b1-4)GlcNAc(b1-2)Man(a1-3)[GalNAc(b1-4)GlcNAc(b1-2)Man(a1-6)]Man(b1-4)GlcNAc(b1-4)GlcNAc
In short: as §1

GalNAc3S(b1-4)GlcNAc = molecular target: GalNAc3S(b1-4)GlcNAc
In short: as §1

[21] = molecular target: Glc(a1-6)Glc(a1-6)Glc(a1-6)Glc
In short: as §1

[22] = molecular target: GlcNAc(a1-4)Gal(b1-4)GlcNAc(b1-3)Gal(b1-4)Glc
In short: as §1

[23] = molecular target: GlcNAc(a1-4)Gal(b1-4)GlcNAc(b1-3)Gal(b1-4)[Fuc(a1-3)]GlcNAc(b1-3)Gal(b1-4)[Fuc(a1-3)]GlcNAc
In short: as §1

[24] = molecular target: GlcNAc(b1-2)Man(a1-3)[GlcNAc(b1-2)Man(a1-6)]Man(b1-4)GlcNAc(b1-4)[Fuc(a1-6)]GlcNAc
In short: as §1

[25] = molecular target: GlcNAc(b1-3)Gal(b1-4)GlcNAc(b1-2)Man(a1-3)[GlcNAc(b1-3)Gal(b1-4)GlcNAc(b1-2)Man(a1-6)]Man(b1-4)GlcNAc(b1-4)[Fuc(a1-6)]GlcNAc
In short: as §1

[26] = molecular target: GlcNAc(b1-3)Gal(b1-4)GlcNAc(b1-6)[Gal(b1-3)]GalNAc
In short: as §1

GlcNAc(b1-6)GalNAc = molecular target: GlcNAc(b1-6)GalNAc
In short: as §1

[27] = molecular target: Man(a1-2)Man(a1-3)[Man(a1-2)Man(a1-6)]Man
In short: as §1

[28] = molecular target: Man(a1-2)Man(a1-3)[Man(a1-2)Man(a1-6)]Man(a1-6)[Man(a1-2)Man(a1-2)Man(a1-3)]Man
In short: as §1

[29] = molecular target: Man(a1-2)Man(a1-6)[Man(a1-3)]Man(a1-6)[Man(a1-2)Man(a1-2)Man(a1-3)]Man
In short: as §1

[30] = molecular target: Man(a1-3)[Man(a1-6)]Man(a1-6)[Man(a1-3)]Man
In short: as §1

Man(a1-6)Man = molecular target: Man(a1-6)Man
In short: as §1

[31] = molecular target: Neu5Ac(a2-3)Gal(b1-3)GalNAc
In short: as §1

[32] = molecular target: Neu5Ac(a2-3)Gal(b1-4)GlcNAc
In short: as §1

[33] = molecular target: Neu5Ac(a2-3)Gal(b1-4)GlcNAc(b1-3)Gal(b1-3)GlcNAc
In short: as §1

[34] = molecular target: Neu5Ac(a2-3)Gal(b1-4)GlcNAc(b1-6)[Gal(b1-3)]GalNAc
In short: as §1

[35] = molecular target: Neu5Ac(a2-3)Gal(b1-4)[Fuc(a1-3)]GlcNAc(b1-3)GalNAc
In short: as §1

Neu5Ac(a2-3)GalNAc = molecular target: Neu5Ac(a2-3)GalNAc
In short: as §1

[36] = molecular target: Neu5Ac(a2-6)Gal(b1-4)GlcNAc(b1-2)Man(a1-3)[GlcNAc(b1-2)Man(a1-6)]Man(b1-4)GlcNAc(b1-4)GlcNAc
In short: as §1

[37] = molecular target: Neu5Ac(a2-8)Neu5Ac(a2-8)Neu5Ac(a2-3)[Gal(b1-3)GalNAc(b1-4)]Gal(b1-4)Glc
In short: as §1

[38] = molecular target: Neu5Gc(a2-8)Neu5Gc(a2-3)Gal(b1-4)GlcNAc
In short: as §1

B1: GS13455A-bfa-343-25-343 (Bacteroides fragilis) (protein)
chain: KDEIQIVDQDTSWQMDNKYIEEDIREQLGIDPFTDLVYLGYYGNPYTQLEAINDLVNTTLVGKNELSFKVKVTKPYKEDIKVNLMKEDKLVTDFPEMAEGIPLFPSENCTFEGGVLKAGELETTVKLTLKDVEKLNNLSGYVMAIKLTMEGSHEHLAIARTRSSYFVKLNLSIRLDNIDSSNKKIEGKGFNKEISFKSDIRPDKLGSLNDGNFTANNWYTSNANNYLTIILPEKQSLKGFRLDTNTSPSGSYMLKSCRVMVETPDGNWVNHGVFDRKSMDGIAYISFKKPVECTKVRFENMMAFNGRFSVDVNEVTAFR
- glycan array binding signal (z-score) [1]: -0.69
- glycan array binding signal (z-score) [2]: -0.309
- glycan array binding signal (z-score) [3]: 0.254
- glycan array binding signal (z-score) [4]: -0.738
- glycan array binding signal (z-score) [5]: 2.29
- glycan array binding signal (z-score) [6]: 1.46
- glycan array binding signal (z-score) (Fuc(a1-4)GlcNAc): 20.2
- glycan array binding signal (z-score) [7]: -0.044
- glycan array binding signal (z-score) [8]: 1.91
- glycan array binding signal (z-score) [9]: -0.504
- glycan array binding signal (z-score) [10]: -0.051
- glycan array binding signal (z-score) [11]: -0.016
- glycan array binding signal (z-score) [12]: -0.716
- glycan array binding signal (z-score) [13]: -0.11
- glycan array binding signal (z-score) [14]: -0.04
- glycan array binding signal (z-score) [15]: 0.107
- glycan array binding signal (z-score) [16]: 0.144
- glycan array binding signal (z-score) [17]: -0.065
- glycan array binding signal (z-score) (Gal3S(b1-4)Glc): 1.7
- glycan array binding signal (z-score) [18]: 1.38
- glycan array binding signal (z-score) (Gal3S6S(b1-4)GlcNAc6S): 1.68
- glycan array binding signal (z-score) (Gal4S6S(b1-4)GlcNAc): 0.197
- glycan array binding signal (z-score) (Gal6P(b1-4)GlcNAc): -0.523
- glycan array binding signal (z-score) (Gal6S(b1-3)GlcNAc): -0.365
- glycan array binding signal (z-score) [19]: 1.43
- glycan array binding signal (z-score) (GalNAc(b1-4)GlcNAc): -0.125
- glycan array binding signal (z-score) [20]: 1.75
- glycan array binding signal (z-score) (GalNAc3S(b1-4)GlcNAc): -0.39
- glycan array binding signal (z-score) [21]: -0.604
- glycan array binding signal (z-score) [22]: 0.059
- glycan array binding signal (z-score) [23]: 1.64
- glycan array binding signal (z-score) [24]: -0.409
- glycan array binding signal (z-score) [25]: 0.601
- glycan array binding signal (z-score) [26]: -0.194
- glycan array binding signal (z-score) (GlcNAc(b1-6)GalNAc): -0.656
- glycan array binding signal (z-score) [27]: -0.554
- glycan array binding signal (z-score) [28]: -0.701
- glycan array binding signal (z-score) [29]: 0.988
- glycan array binding signal (z-score) [30]: -0.129
- glycan array binding signal (z-score) (Man(a1-6)Man): 0.205
- glycan array binding signal (z-score) [31]: 0.08
- glycan array binding signal (z-score) [32]: -0.152
- glycan array binding signal (z-score) [33]: 0.34
- glycan array binding signal (z-score) [34]: -0.414
- glycan array binding signal (z-score) [35]: 3.25
- glycan array binding signal (z-score) (Neu5Ac(a2-3)GalNAc): -0.681
- glycan array binding signal (z-score) [36]: 0.878
- glycan array binding signal (z-score) [37]: -0.113
- glycan array binding signal (z-score) [38]: 0.527
